Assay results published in PMC7862700, “An all-to-all approach to the identification of sequence-specific readers for epigenetic DNA modifications on cytosine”.

How the values were obtained:
Assay in all cases: DAPPL (digital affinity profiling via proximity ligation, sequencing); 10 mM Tris-HCl pH 7.5, 50 mM NaCl, 1 mM DTT, 4% glycerol, room temperature, 30 min; GST-TFs on glutathione beads, 16-mer random dsDNA library, 0.1% formaldehyde crosslink after washing; high values mean tight binding
FEV = target: T1, FEV (Homo sapiens, UniProt Q99581 1-238); details: protein: recombinant; tags: N-terminal GST; dsDNA, one strand shown
T1 sequence: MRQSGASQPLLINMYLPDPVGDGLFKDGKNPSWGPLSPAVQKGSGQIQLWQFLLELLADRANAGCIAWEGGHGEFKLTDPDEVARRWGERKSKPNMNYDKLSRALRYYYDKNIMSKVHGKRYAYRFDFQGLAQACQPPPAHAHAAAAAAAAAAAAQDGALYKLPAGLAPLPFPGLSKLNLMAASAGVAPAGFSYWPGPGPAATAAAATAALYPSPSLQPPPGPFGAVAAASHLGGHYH
Procedure, shortened: (§1)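 Pools of DNA-barcoded human transcription factors, expressed in yeast as GST fusions on glutathione beads and combined with a tag-only sample, were incubated with 200 nmole of a 16-mer random double-stranded DNA library. Incubation took 30 min at room temperature in Tris/NaCl/DTT/glycerol buffer and was followed by washing, 0.1% formaldehyde crosslinking, proximity ligation (BsaI/T4 ligase, 1 h, 37 °C), PCR amplification and sequencing on an Illumina NextSeq500. Binding signal is the ratio of a hexamer's read frequency for a factor to its frequency for the tag-only sample.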

ETV5 = ETV5 (Homo sapiens, UniProt P41161 1-510); details: protein: recombinant; tags: N-terminal GST; dsDNA, one strand shown
Procedure, shortened: as §1

HSF1 = HSF1 (Homo sapiens, UniProt Q00613 1-529); details: protein: recombinant; tags: N-terminal GST; chain copies: 3; dsDNA, one strand shown
Procedure, shortened: as §1

SPIC = target: T2, SPIC (Homo sapiens, UniProt Q8N5J4 1-248); details: protein: recombinant; tags: N-terminal GST; dsDNA, one strand shown
T2 sequence: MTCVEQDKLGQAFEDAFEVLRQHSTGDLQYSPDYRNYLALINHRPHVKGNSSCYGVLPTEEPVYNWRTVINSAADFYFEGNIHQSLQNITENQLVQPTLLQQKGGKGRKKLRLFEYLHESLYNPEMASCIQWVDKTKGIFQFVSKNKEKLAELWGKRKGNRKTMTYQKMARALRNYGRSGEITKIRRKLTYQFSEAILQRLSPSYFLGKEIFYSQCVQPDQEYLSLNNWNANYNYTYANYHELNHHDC
Procedure, shortened: as §1

ELF4 = ELF4 (Homo sapiens, UniProt Q99607 1-663); details: protein: recombinant; tags: N-terminal GST; dsDNA, one strand shown
Procedure, shortened: as §1

ELK4 = target: T3, ELK4 (Homo sapiens, UniProt P28324-2 1-405); details: protein: recombinant; tags: N-terminal GST; dsDNA, one strand shown
T3 sequence: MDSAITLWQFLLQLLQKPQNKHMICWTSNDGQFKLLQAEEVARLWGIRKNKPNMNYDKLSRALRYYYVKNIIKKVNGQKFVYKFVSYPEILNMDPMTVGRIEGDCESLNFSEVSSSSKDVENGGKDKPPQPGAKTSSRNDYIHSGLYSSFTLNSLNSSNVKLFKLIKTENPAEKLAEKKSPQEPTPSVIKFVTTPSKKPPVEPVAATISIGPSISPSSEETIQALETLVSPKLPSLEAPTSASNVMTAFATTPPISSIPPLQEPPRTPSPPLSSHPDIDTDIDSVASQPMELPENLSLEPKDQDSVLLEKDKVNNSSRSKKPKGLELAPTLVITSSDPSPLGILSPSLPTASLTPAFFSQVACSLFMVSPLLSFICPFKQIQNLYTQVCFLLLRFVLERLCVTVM
Procedure, shortened: as §1

ETV2 = target: T4, ETV2 (Homo sapiens, UniProt O00321 1-342); details: protein: recombinant; tags: N-terminal GST; dsDNA, one strand shown
T4 sequence: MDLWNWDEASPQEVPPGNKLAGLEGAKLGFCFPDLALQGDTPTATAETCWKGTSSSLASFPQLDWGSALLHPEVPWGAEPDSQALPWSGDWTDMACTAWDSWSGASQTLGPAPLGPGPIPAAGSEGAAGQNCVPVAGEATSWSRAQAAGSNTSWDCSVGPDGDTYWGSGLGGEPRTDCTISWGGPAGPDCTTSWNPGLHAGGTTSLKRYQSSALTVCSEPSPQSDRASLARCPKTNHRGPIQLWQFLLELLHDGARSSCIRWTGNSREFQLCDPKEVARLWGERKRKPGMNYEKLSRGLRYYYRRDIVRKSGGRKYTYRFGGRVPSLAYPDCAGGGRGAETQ
Procedure, shortened: as §1

ELF3 = target: T5, ELF3 (Homo sapiens, UniProt P78545 1-371); details: protein: recombinant; tags: N-terminal GST; dsDNA, one strand shown
T5 sequence: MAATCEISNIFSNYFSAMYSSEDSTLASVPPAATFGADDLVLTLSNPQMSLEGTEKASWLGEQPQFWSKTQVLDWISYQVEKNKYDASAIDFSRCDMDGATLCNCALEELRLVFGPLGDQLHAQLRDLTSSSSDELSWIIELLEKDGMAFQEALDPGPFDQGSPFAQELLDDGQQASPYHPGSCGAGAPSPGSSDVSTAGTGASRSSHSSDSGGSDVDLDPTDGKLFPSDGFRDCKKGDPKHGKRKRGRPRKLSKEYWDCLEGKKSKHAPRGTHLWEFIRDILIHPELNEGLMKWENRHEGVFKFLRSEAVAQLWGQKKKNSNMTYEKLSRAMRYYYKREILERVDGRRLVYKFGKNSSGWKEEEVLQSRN
Procedure, shortened: as §1

CRX = CRX (Homo sapiens, UniProt O43186 1-299); details: protein: recombinant; tags: N-terminal GST; dsDNA, one strand shown
Procedure, shortened: as §1

ETV1 = ETV1 (Homo sapiens, UniProt P50549 1-477); details: protein: recombinant; tags: N-terminal GST; dsDNA, one strand shown
Procedure, shortened: as §1

ERF = target: T6, ERF (Homo sapiens, UniProt P50548 1-548); details: protein: recombinant; tags: N-terminal GST; dsDNA, one strand shown
T6 sequence: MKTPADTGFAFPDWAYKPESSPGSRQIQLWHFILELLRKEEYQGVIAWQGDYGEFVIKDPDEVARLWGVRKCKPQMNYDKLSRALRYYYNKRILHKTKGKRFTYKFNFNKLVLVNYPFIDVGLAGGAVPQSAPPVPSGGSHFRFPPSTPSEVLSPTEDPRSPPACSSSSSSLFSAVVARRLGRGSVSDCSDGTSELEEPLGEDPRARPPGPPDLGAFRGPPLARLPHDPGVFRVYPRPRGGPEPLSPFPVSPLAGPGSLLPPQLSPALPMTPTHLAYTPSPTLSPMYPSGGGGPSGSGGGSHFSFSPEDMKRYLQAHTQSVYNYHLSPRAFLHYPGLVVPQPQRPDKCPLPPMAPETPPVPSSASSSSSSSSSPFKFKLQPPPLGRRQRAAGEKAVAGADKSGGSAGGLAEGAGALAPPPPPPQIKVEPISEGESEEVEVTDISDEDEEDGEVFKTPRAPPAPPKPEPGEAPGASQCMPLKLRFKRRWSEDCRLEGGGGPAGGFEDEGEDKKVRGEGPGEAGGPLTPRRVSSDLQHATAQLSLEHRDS
Procedure, shortened: as §1

ETV3L = target: T7, ETV3L (Homo sapiens, UniProt Q6ZN32 1-361); details: protein: recombinant; tags: N-terminal GST; dsDNA, one strand shown
T7 sequence: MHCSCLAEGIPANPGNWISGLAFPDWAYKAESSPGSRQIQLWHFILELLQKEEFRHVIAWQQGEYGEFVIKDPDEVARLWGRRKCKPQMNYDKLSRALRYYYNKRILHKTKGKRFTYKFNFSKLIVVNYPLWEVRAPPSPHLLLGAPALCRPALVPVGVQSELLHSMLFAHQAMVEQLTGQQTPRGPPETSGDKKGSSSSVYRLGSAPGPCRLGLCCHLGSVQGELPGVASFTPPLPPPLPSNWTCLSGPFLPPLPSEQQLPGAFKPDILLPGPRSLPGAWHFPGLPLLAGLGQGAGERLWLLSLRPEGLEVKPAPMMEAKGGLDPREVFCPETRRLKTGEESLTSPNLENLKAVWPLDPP
Procedure, shortened: as §1

ETS2 = target: T8, ETS2 (Homo sapiens, UniProt P15036 1-469); details: protein: recombinant; tags: N-terminal GST; dsDNA, one strand shown
T8 sequence: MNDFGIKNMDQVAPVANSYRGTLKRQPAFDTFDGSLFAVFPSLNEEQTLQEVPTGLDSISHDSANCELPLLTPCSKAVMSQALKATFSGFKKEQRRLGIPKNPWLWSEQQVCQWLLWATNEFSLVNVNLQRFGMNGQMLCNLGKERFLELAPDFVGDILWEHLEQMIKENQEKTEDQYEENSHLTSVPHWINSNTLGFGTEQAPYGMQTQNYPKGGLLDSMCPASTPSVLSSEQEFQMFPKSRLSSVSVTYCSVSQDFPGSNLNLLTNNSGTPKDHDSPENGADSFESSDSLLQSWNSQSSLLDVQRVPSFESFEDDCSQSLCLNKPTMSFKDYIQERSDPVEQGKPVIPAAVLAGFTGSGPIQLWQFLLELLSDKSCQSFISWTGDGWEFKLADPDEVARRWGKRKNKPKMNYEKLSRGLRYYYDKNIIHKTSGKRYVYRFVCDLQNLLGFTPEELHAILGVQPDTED
Procedure, shortened: as §1

SPDEF = target: T9, SPDEF (Homo sapiens, UniProt O95238 1-335); details: protein: recombinant; tags: N-terminal GST; dsDNA, one strand shown
T9 sequence: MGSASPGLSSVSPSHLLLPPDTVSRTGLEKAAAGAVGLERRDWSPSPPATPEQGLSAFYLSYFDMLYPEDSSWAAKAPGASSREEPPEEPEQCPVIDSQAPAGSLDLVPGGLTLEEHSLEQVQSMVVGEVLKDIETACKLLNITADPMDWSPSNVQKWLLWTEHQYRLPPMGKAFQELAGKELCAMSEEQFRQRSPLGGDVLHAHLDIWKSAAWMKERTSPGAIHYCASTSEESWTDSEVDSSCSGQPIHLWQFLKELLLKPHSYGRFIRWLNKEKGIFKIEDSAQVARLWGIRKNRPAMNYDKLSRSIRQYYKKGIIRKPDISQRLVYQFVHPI
Procedure, shortened: as §1

ETV7 = target: T10, ETV7 (Homo sapiens, UniProt Q9Y603 1-341); details: protein: recombinant; tags: N-terminal GST; dsDNA, one strand shown
T10 sequence: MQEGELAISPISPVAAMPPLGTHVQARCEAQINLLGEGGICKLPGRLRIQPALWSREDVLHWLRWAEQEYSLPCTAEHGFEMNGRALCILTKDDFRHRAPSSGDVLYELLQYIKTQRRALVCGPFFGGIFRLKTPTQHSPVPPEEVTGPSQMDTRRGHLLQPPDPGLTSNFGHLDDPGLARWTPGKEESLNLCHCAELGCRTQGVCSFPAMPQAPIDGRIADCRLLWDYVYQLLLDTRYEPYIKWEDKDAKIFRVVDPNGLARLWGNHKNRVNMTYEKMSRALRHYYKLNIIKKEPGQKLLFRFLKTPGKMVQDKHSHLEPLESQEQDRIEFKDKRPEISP
Procedure, shortened: as §1

ETV3 = target: T11, ETV3 (Homo sapiens, UniProt P41162-2 1-143); details: protein: recombinant; tags: N-terminal GST; dsDNA, one strand shown
T11 sequence: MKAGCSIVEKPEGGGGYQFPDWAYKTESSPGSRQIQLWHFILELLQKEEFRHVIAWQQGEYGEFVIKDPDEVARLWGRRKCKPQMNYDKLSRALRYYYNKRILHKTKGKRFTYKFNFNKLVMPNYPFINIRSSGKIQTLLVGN
Procedure, shortened: as §1

ETV6 = ETV6 (Homo sapiens, UniProt P41212 1-452); details: protein: recombinant; tags: N-terminal GST; dsDNA, one strand shown
Procedure, shortened: as §1

ELF5 = target: T12, ELF5 (Homo sapiens, UniProt Q9UKW6-2 1-255); details: protein: recombinant; tags: N-terminal GST; dsDNA, one strand shown
T12 sequence: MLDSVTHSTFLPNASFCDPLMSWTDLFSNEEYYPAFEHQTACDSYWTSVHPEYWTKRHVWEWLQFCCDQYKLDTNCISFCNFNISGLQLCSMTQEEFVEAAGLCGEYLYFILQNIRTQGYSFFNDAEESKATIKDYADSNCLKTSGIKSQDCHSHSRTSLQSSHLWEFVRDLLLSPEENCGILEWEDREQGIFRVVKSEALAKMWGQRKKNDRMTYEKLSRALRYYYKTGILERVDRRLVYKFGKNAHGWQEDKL
Procedure, shortened: as §1

Sequence of CRX (O43186 whole entry): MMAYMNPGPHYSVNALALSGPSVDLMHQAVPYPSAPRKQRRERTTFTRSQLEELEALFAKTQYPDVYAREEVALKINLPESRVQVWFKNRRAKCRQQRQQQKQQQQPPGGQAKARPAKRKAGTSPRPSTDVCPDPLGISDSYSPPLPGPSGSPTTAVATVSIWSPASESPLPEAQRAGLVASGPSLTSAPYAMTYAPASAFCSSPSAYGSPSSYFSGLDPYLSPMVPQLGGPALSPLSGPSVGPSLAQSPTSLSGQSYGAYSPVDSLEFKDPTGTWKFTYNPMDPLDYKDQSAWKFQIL
Sequence of ELF4 (Q99607 whole entry): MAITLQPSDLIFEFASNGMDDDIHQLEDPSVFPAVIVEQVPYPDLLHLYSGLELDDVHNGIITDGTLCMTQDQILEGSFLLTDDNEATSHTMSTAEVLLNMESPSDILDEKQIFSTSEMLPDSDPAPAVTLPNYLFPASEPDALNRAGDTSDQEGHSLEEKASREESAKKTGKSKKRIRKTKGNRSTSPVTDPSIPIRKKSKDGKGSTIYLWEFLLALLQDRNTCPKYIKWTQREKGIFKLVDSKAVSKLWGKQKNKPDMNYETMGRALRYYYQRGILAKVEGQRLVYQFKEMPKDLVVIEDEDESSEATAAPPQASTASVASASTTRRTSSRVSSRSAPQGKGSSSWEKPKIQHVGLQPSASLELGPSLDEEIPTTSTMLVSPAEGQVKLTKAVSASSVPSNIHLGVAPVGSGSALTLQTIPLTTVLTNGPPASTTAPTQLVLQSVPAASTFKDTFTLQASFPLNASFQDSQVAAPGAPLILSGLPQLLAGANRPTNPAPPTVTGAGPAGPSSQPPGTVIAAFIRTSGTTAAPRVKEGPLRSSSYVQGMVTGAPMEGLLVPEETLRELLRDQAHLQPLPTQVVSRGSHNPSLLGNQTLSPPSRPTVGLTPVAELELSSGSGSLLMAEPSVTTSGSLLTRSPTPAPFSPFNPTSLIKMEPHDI
Sequence of ETV1 (P50549 whole entry): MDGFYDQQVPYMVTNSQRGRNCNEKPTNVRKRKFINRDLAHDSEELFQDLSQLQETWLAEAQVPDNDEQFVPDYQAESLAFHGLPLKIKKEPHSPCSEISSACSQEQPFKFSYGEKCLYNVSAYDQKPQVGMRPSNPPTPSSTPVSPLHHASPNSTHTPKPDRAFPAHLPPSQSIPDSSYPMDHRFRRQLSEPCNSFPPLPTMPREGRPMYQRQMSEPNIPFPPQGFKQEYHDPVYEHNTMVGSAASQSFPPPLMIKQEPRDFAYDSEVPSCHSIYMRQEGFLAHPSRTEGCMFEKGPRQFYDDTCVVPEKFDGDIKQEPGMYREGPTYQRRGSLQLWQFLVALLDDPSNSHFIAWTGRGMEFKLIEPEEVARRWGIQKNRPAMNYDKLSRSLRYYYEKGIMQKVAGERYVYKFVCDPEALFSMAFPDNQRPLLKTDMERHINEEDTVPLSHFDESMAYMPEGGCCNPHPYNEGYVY
Sequence of HSF1 (Q00613 whole entry): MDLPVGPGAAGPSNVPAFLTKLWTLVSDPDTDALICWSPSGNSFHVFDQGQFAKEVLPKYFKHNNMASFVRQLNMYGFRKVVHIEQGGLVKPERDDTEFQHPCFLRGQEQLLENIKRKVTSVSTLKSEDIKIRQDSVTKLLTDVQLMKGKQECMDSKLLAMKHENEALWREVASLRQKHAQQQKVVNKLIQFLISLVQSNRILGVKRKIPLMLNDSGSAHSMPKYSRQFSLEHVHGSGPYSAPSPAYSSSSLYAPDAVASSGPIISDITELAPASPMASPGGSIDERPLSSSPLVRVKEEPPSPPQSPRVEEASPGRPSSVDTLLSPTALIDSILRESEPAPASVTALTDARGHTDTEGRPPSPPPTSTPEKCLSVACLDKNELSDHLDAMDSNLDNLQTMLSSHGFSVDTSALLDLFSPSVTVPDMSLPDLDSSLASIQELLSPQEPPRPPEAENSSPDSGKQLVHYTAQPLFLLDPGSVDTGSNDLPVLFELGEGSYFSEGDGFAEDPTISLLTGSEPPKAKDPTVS
Sequence of ETV6 (P41212 whole entry): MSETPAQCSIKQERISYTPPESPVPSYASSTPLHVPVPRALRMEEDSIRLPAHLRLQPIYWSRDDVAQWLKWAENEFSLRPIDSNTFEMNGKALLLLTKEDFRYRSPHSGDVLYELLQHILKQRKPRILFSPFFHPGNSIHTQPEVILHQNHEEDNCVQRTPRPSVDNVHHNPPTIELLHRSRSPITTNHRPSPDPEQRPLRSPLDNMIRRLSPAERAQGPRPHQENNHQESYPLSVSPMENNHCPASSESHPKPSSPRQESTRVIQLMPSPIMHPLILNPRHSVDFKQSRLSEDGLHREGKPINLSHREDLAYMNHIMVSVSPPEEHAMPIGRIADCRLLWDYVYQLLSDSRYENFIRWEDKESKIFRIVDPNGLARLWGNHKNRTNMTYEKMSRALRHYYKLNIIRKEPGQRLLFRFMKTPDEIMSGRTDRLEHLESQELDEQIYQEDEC
Sequence of ETV5 (P41161 whole entry): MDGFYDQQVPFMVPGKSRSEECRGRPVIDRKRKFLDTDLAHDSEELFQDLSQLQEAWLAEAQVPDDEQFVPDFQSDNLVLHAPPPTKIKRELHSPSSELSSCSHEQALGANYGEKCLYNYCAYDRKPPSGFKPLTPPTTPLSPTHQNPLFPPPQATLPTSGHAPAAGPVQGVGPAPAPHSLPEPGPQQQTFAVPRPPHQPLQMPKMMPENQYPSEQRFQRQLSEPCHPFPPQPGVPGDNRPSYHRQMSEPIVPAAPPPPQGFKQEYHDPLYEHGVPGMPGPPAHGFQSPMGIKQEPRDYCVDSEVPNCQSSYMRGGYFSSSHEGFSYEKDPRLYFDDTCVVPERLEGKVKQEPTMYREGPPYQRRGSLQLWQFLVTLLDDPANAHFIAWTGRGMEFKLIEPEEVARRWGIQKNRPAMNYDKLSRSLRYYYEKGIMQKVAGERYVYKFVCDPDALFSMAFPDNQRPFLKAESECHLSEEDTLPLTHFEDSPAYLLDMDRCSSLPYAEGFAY

Sequence	binding signal (FEV)	binding signal (ETV5)	binding signal (HSF1)	binding signal (SPIC)	binding signal (ELF4)	binding signal (ELK4)	binding signal (ETV2)	binding signal (ELF3)	binding signal (CRX)	binding signal (ETV1)	binding signal (ERF)	binding signal (ETV3L)	binding signal (ETS2)	binding signal (SPDEF)	binding signal (ETV7)	binding signal (ETV3)	binding signal (ETV6)	binding signal (ELF5)
CTGAGC	1.21 fold enrichment (6-mer frequency, TF over GST control)	1.12 fold enrichment (6-mer frequency, TF over GST control)	1.09 fold enrichment (6-mer frequency, TF over GST control)	1.08 fold enrichment (6-mer frequency, TF over GST control)	1.19 fold enrichment (6-mer frequency, TF over GST control)	1.14 fold enrichment (6-mer frequency, TF over GST control)	1.37 fold enrichment (6-mer frequency, TF over GST control)	1.16 fold enrichment (6-mer frequency, TF over GST control)	1.3 fold enrichment (6-mer frequency, TF over GST control)	1.15 fold enrichment (6-mer frequency, TF over GST control)	1.06 fold enrichment (6-mer frequency, TF over GST control)	1.14 fold enrichment (6-mer frequency, TF over GST control)	1.15 fold enrichment (6-mer frequency, TF over GST control)	1.16 fold enrichment (6-mer frequency, TF over GST control)	1.16 fold enrichment (6-mer frequency, TF over GST control)	1.01 fold enrichment (6-mer frequency, TF over GST control)	1.16 fold enrichment (6-mer frequency, TF over GST control)	
TCACAA	1.14 fold enrichment (6-mer frequency, TF over GST control)	1.12 fold enrichment (6-mer frequency, TF over GST control)	1.03 fold enrichment (6-mer frequency, TF over GST control)	1.18 fold enrichment (6-mer frequency, TF over GST control)	1.12 fold enrichment (6-mer frequency, TF over GST control)	1.21 fold enrichment (6-mer frequency, TF over GST control)	1.16 fold enrichment (6-mer frequency, TF over GST control)	1.15 fold enrichment (6-mer frequency, TF over GST control)	1.09 fold enrichment (6-mer frequency, TF over GST control)	1.13 fold enrichment (6-mer frequency, TF over GST control)	1.23 fold enrichment (6-mer frequency, TF over GST control)	1.14 fold enrichment (6-mer frequency, TF over GST control)	1.23 fold enrichment (6-mer frequency, TF over GST control)	1.19 fold enrichment (6-mer frequency, TF over GST control)		1.08 fold enrichment (6-mer frequency, TF over GST control)	1.03 fold enrichment (6-mer frequency, TF over GST control)	1.11 fold enrichment (6-mer frequency, TF over GST control)
